A selection: hits, their analogues and other compounds. The true share with any hit is near 18%.
TGFb inhibitor – qHTS for Inhibitors of TGF-b | 410,000 compounds, 1.2% hits | HepG2 CAGA-GFP TGF-b/SMAD3 reporter, GFP fluorescence, 18 h; TGF-beta stimulated, 500 pg/mL final | AID 588855, 2011 | Potency, µM (titrated, usually from 46.1 µM), actives largely listed as inhibitors; note: nearly all actives have a fitted effect of over 65% in size
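Inhibition was scored as loss of TGF-beta-induced (500 pg/mL final, 18 hours, 37 degrees C) GFP in HEPG2 cells carrying a CAGA-GFP reporter, in DMEM with 1% FBS. Well GFP was summed per cell; Activity was normalised to unstimulated and stimulated DMSO wells, then concentration-response fitting.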
TDP1 cell noCPT – qHTS for Inhibitors of human tyrosyl-DNA phosphodiesterase 1 (TDP1): qHTS in cells in absence of CPT; DT40 Tdp1-/- hTDP1 cells, no CPT, ATP luminescence, 48 h; Potency, µM (top dose mostly 46.2 µM), most hits filed as inhibitors; 420,000 compounds, 15% hits; AID 686978, 2013; note: nearly all actives have a fitted effect of over 55% in size
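Growth of hTDP1-complemented DT40 Tdp1-knockout cells is measured by ATP luminescence after at least 48 hr compound exposure at 37 °C, with DMSO substituting for the 20 nM CPT used in the parallel screen.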
DT40 TDP1 CPT – qHTS for Inhibitors of human tyrosyl-DNA phosphodiesterase 1 (TDP1): qHTS in cells in presence of CPT; 420,000 compounds, 12% hits; Potency, µM (titrated, usually from 46.2 µM), most hits filed as inhibitors; AID 686979, 2013; chicken DT40 Tdp1-/-;hTDP1 cells + 20 nM CPT, ATP luminescence, 48 h; note: nearly all actives have a fitted effect of over 55% in size
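Cell growth measured by CellTiter-Glo luminescence after a minimum 48 h, 37 C compound exposure with 20 nM CPT in Tdp1-knockout DT40 cells stably expressing hTDP1, seeded 400/well; qHTS titration format.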
IL-1B inflam inh – qHTS for Inhibitors of Inflammasome Signaling: IL-1-beta AlphaLISA Primary Screen; THP-1 LPS/ATP IL-1B secretion, AlphaLISA, 16 h; active compounds read low; activity change, % at 57.5 µM; 360,000 compounds, 4.7% hits; AID 743279, 2014; in the data active = activity change below about -50%; inconclusive = mostly about -30% to -49%
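Secreted IL-1B measured by AlphaLISA bead assay after 16 h compound exposure of THP-1 cells; compounds (final up to 57.5 uM) added 1 h before LPS (250 ng/mL) and ATP (1.25 mM) stimulation; lower signal means less secretion.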
HepG2 viability – qHTS for Inhibitors of TGF-b: Cytotox Counterscreen | HepG2 CAGA-GFP viability, ATP luminescence, 18 h | AID 588856, 2011 | Potency, µM (highest dose often 46.1 µM), most hits filed as cytotoxic | 410,000 compounds, 0.76% hits
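HepG2 CAGA-GFP cells (1000/well, DMEM with 1% FBS) received compound, then TGF-beta at 500 pg/mL final, and were incubated 18 hours at 37 degrees C. Viability was read by CellTiter-Glo luminescence. Media-only wells were set as complete cell-killing and DMSO as no toxicity.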
TDP1 inh – qHTS Assay for Inhibitors of Tyrosyl-DNA Phosphodiesterase (TDP1). Tyrosyl-DNA phosphodiesterase 1 (Homo sapiens), Q9NUW8. recombinant TDP1, AlphaScreen DNA substrate cleavage. Potency, µM (series often up to 130 µM), actives largely listed as inhibitors. 350,000 compounds, 0.28% hits. AID 485290, 2010; note: nearly all actives have a fitted effect of over 40% in size
Target sequence (Q9NUW8 whole entry, looked up): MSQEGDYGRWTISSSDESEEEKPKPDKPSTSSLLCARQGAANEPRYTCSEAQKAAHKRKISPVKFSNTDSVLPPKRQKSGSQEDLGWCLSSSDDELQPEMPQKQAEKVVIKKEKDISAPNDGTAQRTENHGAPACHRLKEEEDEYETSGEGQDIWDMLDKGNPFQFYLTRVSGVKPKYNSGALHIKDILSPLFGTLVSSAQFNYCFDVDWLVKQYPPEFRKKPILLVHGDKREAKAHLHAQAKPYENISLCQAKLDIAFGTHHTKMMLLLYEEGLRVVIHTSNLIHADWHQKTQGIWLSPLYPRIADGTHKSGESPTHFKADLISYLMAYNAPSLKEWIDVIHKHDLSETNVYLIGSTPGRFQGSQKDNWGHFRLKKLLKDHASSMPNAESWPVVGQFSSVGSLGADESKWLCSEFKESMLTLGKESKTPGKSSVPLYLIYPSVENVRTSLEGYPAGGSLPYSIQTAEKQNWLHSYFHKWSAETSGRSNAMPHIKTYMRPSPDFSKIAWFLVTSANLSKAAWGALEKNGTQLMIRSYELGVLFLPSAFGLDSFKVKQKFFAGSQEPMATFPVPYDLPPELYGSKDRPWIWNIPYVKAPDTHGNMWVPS
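Compounds were preincubated with Tdp1 (1 nM final) for 15 min at room temperature before substrate (15 nM final) started a 5 min reaction; beads (10 ug/ml final) were then added for 10 min before AlphaScreen detection.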
A number is an active result; n = inactive; u = inconclusive; x = no result given; [ ] = another dose, or the depositor's remark. Unless noted, calls come from the whole dose curve; as a rule, active = well fitted curve in the direction sought with a large enough effect; inconclusive = small, poorly fitted or top-dose-only effect, or another doubt; inactive = no such curve, though single readings can be large; an effect the other way counts as inactive or inconclusive.

SMILES | TGFb inhibitor | TDP1 cell noCPT | DT40 TDP1 CPT | IL-1B inflam inh | HepG2 viability | TDP1 inh
Cc1c(C(=O)Nc2ccc(F)cc2F)sc2nc3n(c(=O)c12)N=C(c1ccccc1)CS3 | n | u | 15µM | x | n | n
Cc1ccccc1NC(=O)c1ccc([N+](=O)[O-])o1 | 16µM | 12µM | u | u | n | n
CCOc1cccc(CNCc2ccc(C(=O)O)cc2)c1 | n | n | n | n | n | n
COc1cc(-c2cc(C(=O)Nc3ccccc3N3CCOCC3)c3ccccc3n2)cc(OC)c1OC | n | 20.6µM | 18.4µM | -66.9 | n | n
COc1ccc(C2=NN(C(=O)COc3ncnc4ccccc34)C(c3ccco3)C2)cc1 (configuration not stated) | n | 26µM | n | u | n | n
O=c1c2ccccc2nc(N/N=C/c2ccc(O)cc2)n1O | n | n | u | n | n | n
COc1cc(NC(=O)Nc2cccn3nc(COCCO)nc23)cc(OC)c1OC | n | n | n | n | n | x
COc1ccc(CNC(=O)CCCn2nc(C)c3c(C)n(-c4ccc(C)cc4)nc3c2=O)cc1 | u | 9.2µM | u | n | n | n
COc1ccc(CN2CCC3CC2c2cc(Cl)ccc23)cc1 (configuration not stated) | n | 18µM | 18µM | n | n | x
Cc1ccc2c(Sc3ccc(Cl)cc3)c(C(=O)NCCC(C)C)[nH]c2c1 | n | u | n | x | n | n
BrC(=C\c1ccccc1)/C=N/N1CCN(Cc2ccccc2)CC1 | n | 3.26µM | 1.84µM | n | n | n
Cc1cc(C[n+]2cc(Br)ccc2N)c2ncccc2c1 | n | 10µM | 12µM | -62 | n | n
NC(=S)NN=C1CCCCC12CCCC2 | n | u | u | n | n | x
CCOC(=O)c1ccc(NS(=O)(=O)c2ccc(-c3cc(C)no3)cc2)cc1 | n | u | u | x | n | n
Cc1ccc(O)c(C2=Nc3ccccc3N=C(c3cccs3)C2)c1 | n | 16.4µM | u | n | n | u
CC(C)(C)n1ncc2c(=O)n(Cc3cccc(-c4ccccc4)c3)cnc21 | u | x | x | x | n | x
CCOC(=O)c1c(C)n(-c2ccccc2)c2ccc(O)c(CN(C)C)c12 | u | 14.6µM | 11.6µM | x | n | n
O=C(CCNS(=O)(=O)c1ccc(F)cc1)N1CCN(c2ncccn2)CC1 | n | n | n | n | n | x
CN1C(=O)C(Cl)(Cl)C(=O)c2ccccc21 | u | 16µM | 15µM | -91 | n | n
CCOc1ccc(-c2nc(C#N)c(NC3CC3)o2)cc1 | n | u | n | u | n | n
Cc1cc(C)nc(NC(N)=NCCc2ccccc2)n1 | n | 2.91µM | 2.59µM | -94.5 | n | x
COC(=O)c1ccc(NC(=O)c2nc(-c3ccc(Cl)cc3)n3c2CCCCC3)cc1 | x | 0.82µM | 0.73µM | x | n | n
COc1ccc(C(CCN2CCOCC2)c2c(O)cc(OC)cc2OC)cc1 (configuration not stated) | u | u | u | n | n | n
CN(C(=O)c1ccccc1F)C(c1ccccc1)c1ccccc1 | n | 16µM | 10µM | n | n | n
COc1ccc(NC(=O)CC2C(=O)NCCN2C(=O)Nc2ccc(C(F)(F)F)cc2)cc1 (configuration not stated) | u | n | n | -79 | n | n
SMILES | TGFb inhibitor | TDP1 cell noCPT | DT40 TDP1 CPT | IL-1B inflam inh | HepG2 viability | TDP1 inh
Cc1cccc2cc3c(N)c(C#N)sc3nc12 | n | u | n | n | n | n
COC(=O)COc1ccc(-c2nn(C)c(=O)c3ccccc23)cc1 | n | n | n | n | n | n
CCN(CC)C(=O)c1nn(-c2ccccc2)c2c1C1CCC2(C)C1(C)C (configuration not stated) | u | 16µM | 23µM | u | n | n
CCOC(=O)c1cnc2c(Cl)c(Cl)ccc2c1Nc1ccc(N(C)C)cc1 | n | u | n | x | n | x
Cc1cc(C)c(NC(=O)CSc2nc3ccccc3c3nc(CCn4cncc4C)nn23)c(C)c1 | n | 14.6µM | 13µM | x | n | n
CCOc1ccc(N2C(=O)C(C)CNC2=S)cc1 (configuration not stated) | n | n | n | n | n | x
COc1cc(/C=C/C(=O)N2CCN(C(=O)/C=C/c3cc(OC)c(OC)c(OC)c3)CC2)cc(OC)c1OC | n | n | n | n | n | n
O=C(CCCN1C(=O)/C(=C/c2ccccc2OC(F)F)SC1=S)Nc1cccnc1 | u | 13µM | 26µM | -85 | n | n
CCCCOc1ccc(-c2cn3ccccc3n2)cc1[N+](=O)[O-] | n | 26µM | u | n | n | n
CCn1c2ccccc2c2cnc(N=CN(C)C)c(C#N)c21 | n | 15µM | u | n | n | n
CC1C2(C)OCC(C#N)(C(=N)O2)C1(C#N)C#N (configuration not stated) | x | x | x | x | x | n
CN(C)c1ccc2c(O)cc(=O)n(C)c2c1 | n | 16µM | 15µM | n | n | n
